Assay results taken from PubChem BioAssay (NCATS).
Results filed as inconclusive are left out. A call without a number means that no potency is given here. Calls of active or inactive are those of the source. Calls follow the shape of the dose curve; as a rule, active = well fitted curve in the direction sought with a large enough effect; inconclusive = small, poorly fitted or top-dose-only effect, or another doubt; inactive = no such curve, though single readings can be large; an effect the other way counts as inactive or inconclusive.

Key:
[1] = UWB1.289-WTBRCA1 Cancer Cell Toxicity qHTS against the NCATS CANVASS Library (AID 1347354); details: UWB1.289-WTBRCA1 viability, CellTiter-Glo luminescence, 72 h; at 76 µM (top of the series) unless noted
How it was run: (§1)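 Luminescent ATP read-out (CellTiter-Glo, 15min at room temperature) measures survival after cells face an 11-point compound series for 72 hours at 37 degrees C/5% CO2.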

[2] = HEK-293 Cancer Cell Toxicity qHTS against the NCATS CANVASS Library (AID 1347355); details: HEK-293 viability, CellTiter-Glo luminescence, 72 h; series mostly up to 46.1 µM; also: nearly all actives have a fitted effect of over 65% in size
How it was run: as §1

[3] = HPAF-II 24hr Apoptosis Induction qHTS against the NCATS CANVASS Library (AID 1347356); details: HPAF-II caspase-3/7 Caspase-Glo luminescence; series mostly up to 91.4 µM
How it was run: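 Luminescent caspase-3/7 signal (DEVD substrate, Caspase-Glo) served as read-out, taken 15 min after reagent addition to HPAF-II cells exposed 24 h to compounds.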

[4] = HEK293 18hr Apoptosis Induction qHTS against the NCATS CANVASS Library (AID 1347357); details: HEK293 caspase-3/7 Caspase-Glo luminescence; series mostly up to 91.4 µM
How it was run: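 HEK293 cells (500 per well, DMEM with 10% FBS) were treated with natural products, incubated 18 hours at 37 degrees C, then caspase-3/7 activity was read by Caspase-Glo luminescence after 15 min at room temperature.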

[5] = HPAF-II 12hr Apoptosis Induction qHTS against the NCATS CANVASS Library (AID 1347358); details: HPAF-II caspase-3/7 Caspase-Glo luminescence; series mostly up to 91.4 µM
How it was run: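 500 HPAF-II cells/well; cmpds 11-pt; 12 hr, 37 degrees C/5% CO2; Caspase-Glo 3/7 added, 15 min RT dark; luminescence read. Doxorubicin titration as control.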

[6] = HEK293 24hr Apoptosis Induction qHTS against the NCATS CANVASS Library (AID 1347359); details: HEK293 caspase-3/7 activation, Caspase-Glo luminescence; series mostly up to 91.4 µM
How it was run: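 HEK293 cells, 500 per well, exposed to an 11-point compound series for 24 hours at 37 degrees C. Caspase 3/7 activity read by Caspase-Glo luminescence (DEVD substrate) after 15 min at room temperature.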

[7] = HPAF-II 18hr Apoptosis Induction qHTS against the NCATS CANVASS Library (AID 1347360); details: HPAF-II caspase-3/7 luminescence; series mostly up to 91.4 µM
How it was run: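 HPAF-II cells (500/well, DMEM + 10% FBS) were exposed to compounds for 18 hours at 37 degrees C. Caspase-3/7 activity was then read by Caspase-Glo 3/7 luminescence after 15 min at room temperature.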

[8] = HEK293 12hr Apoptosis Induction qHTS against the NCATS CANVASS Library (AID 1347361); details: HEK293 caspase-3/7 Caspase-Glo luminescence; series mostly up to 91.4 µM
How it was run: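 Read-out: Caspase-Glo 3/7 luminescence (DEVD substrate), 15 min RT. Preceded by 12 h compound exposure of HEK293, 500 cells/well, 11-pt qHTS titration; doxorubicin titration as control.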

[9] = molecular target: Luciferin 4-monooxygenase (Photinus pyralis) (UniProt P08659); assay: Firefly luciferase counterscreen qHTS: Assay Interference Panel against the NCATS CANVASS Library (AID 1347363); details: purified firefly luciferase, luminescence inhibition, 5 min; series mostly up to 57.5 µM
How it was run: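 Purified P. pyralis luciferase (0.04 ug/mL, 4x reagent) added to Tris-acetate buffer with 0.013 mM D-luciferin, 0.013 mM ATP and 13.3 mM Mg-acetate; compounds preincubated 15 min, then luminescence read after 5 min, RT.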

[10] = KB-8-5-11 Cancer Cell Toxicity qHTS against the NCATS CANVASS Library (AID 1347364); details: KB-8-5-11 MDR cells viability, CellTiter-Glo, 72 h; series mostly up to 46.1 µM; also: nearly all actives have a fitted effect of over 75% in size
How it was run: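 Plate 500 KB-8-5-11 cells per well in DMEM + 10% FBS, add compounds by pin transfer, incubate 72 hr at 37C. Add CellTiter-Glo, wait 10 minutes at room temperature, read luminescence.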

[11] = SDT Cancer Cell Toxicity qHTS against the NCATS CANVASS Library (AID 1347365); details: SDT dog glioma viability, ATP luminescence, 72 h; series mostly up to 91.4 µM; also: nearly all actives have a fitted effect of over 60% in size; also: potency is read from the fitted curve at half-maximal effect
How it was run: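 qHTS, SDT dog glioma line, 500 cells/well; cpds 11 pts; 72 hr, 37C, 5% CO2; CellTiterGlo ATP luminescence.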

[12] = KB-3-1 Cancer Cell Toxicity qHTS against the NCATS CANVASS Library (AID 1347366); details: KB-3-1 viability, CellTiter-Glo luminescence, 72 h; series mostly up to 91.4 µM; also: nearly all actives have a fitted effect of over 75% in size
How it was run: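 KB-3-1 cells (500 cells/well) in DMEM + 10% FBS were treated with compounds for 72 hr at 37C, 5% CO2. Viability was read as CellTiter-Glo luminescence after 10 minutes at room temperature.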

[13] = qHTS for ATAD5 Agonist screened against the NCATS CANVASS Library (AID 1347367); details: HEK293T ATAD5-luciferase reporter, luminescence, 16 h; series mostly up to 91.4 µM;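 also: luciferase reporter driven by ATAD5 which rises upon DNA damage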
How it was run: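 HEK293T cells stably carrying an ATAD5-controlled luciferase reporter (2000 cells/well) attached for 5 hr, then received compounds in an 11-point series for 16hr at 37C. Luminescence was read after a 30 min room-temperature reagent step.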

[14] = MCF7 Cancer Cell Toxicity qHTS against the NCATS CANVASS Library (AID 1347369); details: MCF7 viability, ATP luminescence (CellTiter-Glo), 72 h; series mostly up to 46 µM
How it was run: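 MCF7, 500 cells/well; cpds 11-pt qHTS; 72 hr, 37C/5% CO2; CellTiterGlo ATP luminescence.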

[15] = qHTS for ATAD5 Antagonist screened against the NCATS CANVASS Library (AID 1347370); details: HEK293T-ATAD5-luc, 5-FUrd stimulated, luminescence, 16 h; series mostly up to 91.4 µM;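 also: HEK293T cells carrying an ATAD5 luciferase reporter co-treated with 10 µM 5-fluorouridine; nearly all actives have a fitted effect of over 65% in size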
How it was run: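 HEK293T cells with stably integrated ATAD5-luciferase reporter, 2000/well, 5 h attachment; compounds plus 10 µM 5-fluorouridine, 16 h at 37 °C. Luciferase luminescence read, with CellTiter-Fluor viability read first.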

[16] = J3T Cancer Cell Toxicity qHTS against the NCATS CANVASS Library (AID 1347371); details: J3T dog glioma viability, ATP luminescence, 72 h; series mostly up to 46.1 µM
How it was run: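 Cells plated at 500 per well, compounds pin-transferred, plates incubated 72 hr at 37C, then CellTiterGlo added and luminescence read to measure ATP content.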

[17] = molecular target: Nuclear receptor subfamily 1 group I member 3 (Homo sapiens) (UniProt Q14994); assay: qHTS for Constitutive Androstane Receptor (CAR) Antagonist screened against the NCATS CANVASS Library (AID 1347372); details: HepG2-hCAR-CYP2B6 luciferase, CITCO-stimulated antagonist mode; series mostly up to 91.4 µM;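 also: cells stimulated with 50 nM CITCO agonist so inhibition reflects antagonism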
How it was run: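 HepG2 cells stably carrying hCAR and CYP2B6-2.2kb luciferase reporter, 2500 cells/well, compound with 50 nM CITCO agonist for 24hr at 37C. ONE-Glo luminescence measured CAR activity; CellTiter-Fluor read viability.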

[18] = molecular target: Nuclear receptor subfamily 1 group I member 3 (Homo sapiens) (UniProt Q14994); assay: qHTS for Constitutive Androstane Receptor (CAR) Agonist screened against the NCATS CANVASS Library (AID 1347373); details: HepG2-hCAR-CYP2B6 luciferase reporter, ONE-Glo luminescence; series mostly up to 91.4 µM;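 also: every well also contained 1.5 µM PK11195 alongside the test compound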
How it was run: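 HepG2-hCAR-CYP2B6 cells, 2500/well, attached 4hr; cpd + PK11195 1.5uM final; 24hr 37C 5% CO2. CellTiter-Fluor viability read, then ONE-Glo luminescence for CAR activation.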

[19] = system: NAD(P)H diaphorase (Clostridium kluyveri); assay: Diaphorse counterscreen qHTS: Assay Interference Panel against the NCATS CANVASS Library (AID 1347362); details: Diaphorase enzyme, resazurin to resorufin fluorescence; series mostly up to 114 µM
How it was run: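 Clostridium kluyveri diaphorase in PBS + 0.01% Tween-20 preincubated 15 min with compounds. Resazurin and NADH then added for 5 min at room temperature in the dark; resorufin fluorescence read (ex 525, em 598).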

[20] = G06 Cancer Cell Toxicity qHTS against the NCATS CANVASS Library (AID 1347368); details: G06 dog glioma cells, viability ATP luminescence, 72 h; series mostly up to 91.4 µM; also: nearly all actives have a fitted effect of over 60% in size
How it was run: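 Dog G06 glioma line, 500 cells/well; cpds pin-transferred, 11-pt; 72 hr, 37C/5% CO2; CellTiterGlo luminescence (ATP) endpoint.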

Sequence of Nuclear receptor subfamily 1 group I member 3 (Homo sapiens) (Q14994 whole entry, looked up): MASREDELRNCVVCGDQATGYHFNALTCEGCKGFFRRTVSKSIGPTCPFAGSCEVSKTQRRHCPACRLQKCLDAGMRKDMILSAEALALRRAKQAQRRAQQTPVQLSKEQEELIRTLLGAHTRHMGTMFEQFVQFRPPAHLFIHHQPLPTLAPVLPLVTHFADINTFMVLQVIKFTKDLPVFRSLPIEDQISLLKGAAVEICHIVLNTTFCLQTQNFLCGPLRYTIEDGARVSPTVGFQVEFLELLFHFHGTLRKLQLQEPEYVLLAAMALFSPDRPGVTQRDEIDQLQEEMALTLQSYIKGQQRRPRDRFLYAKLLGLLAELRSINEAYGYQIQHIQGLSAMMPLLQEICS
Sequence of Luciferin 4-monooxygenase (Photinus pyralis) (P08659 whole entry, looked up): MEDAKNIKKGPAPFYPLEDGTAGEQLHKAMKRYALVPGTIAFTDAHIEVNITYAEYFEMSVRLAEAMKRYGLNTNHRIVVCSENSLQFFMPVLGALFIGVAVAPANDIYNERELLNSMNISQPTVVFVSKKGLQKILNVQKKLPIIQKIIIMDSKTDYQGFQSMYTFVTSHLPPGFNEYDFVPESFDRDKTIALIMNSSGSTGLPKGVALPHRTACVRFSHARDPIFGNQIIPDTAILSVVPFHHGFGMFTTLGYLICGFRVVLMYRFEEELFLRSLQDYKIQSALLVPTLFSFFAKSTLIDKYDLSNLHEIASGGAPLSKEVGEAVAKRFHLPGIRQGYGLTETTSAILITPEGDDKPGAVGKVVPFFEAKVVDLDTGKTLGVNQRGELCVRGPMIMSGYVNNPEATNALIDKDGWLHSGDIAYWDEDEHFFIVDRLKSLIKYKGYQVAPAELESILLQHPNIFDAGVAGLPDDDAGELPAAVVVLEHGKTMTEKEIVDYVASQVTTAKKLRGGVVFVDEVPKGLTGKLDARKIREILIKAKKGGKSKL

Row | Compound | outcome [1] | outcome [2] | outcome [3] | outcome [4] | outcome [5] | outcome [6] | outcome [7] | outcome [8] | outcome [9] | outcome [10] | Potency [11] | outcome [12] | outcome [13] | outcome [14] | outcome [15] | outcome [16] | outcome [17] | outcome [18] | outcome [19] | outcome [20]
1 | CC(=O)NCCc1c[nH]c2ccc(O)cc12 | inactive [at 38.3 µM] | inactive | inactive | inactive | inactive | inactive | inactive | inactive | inactive | inactive | 1480 nM (active) | inactive | inactive | inactive | inactive | inactive | inactive | inactive | – | –
2 | O=C(O)Cc1c[nH]c2ccc(O)cc12 | inactive | inactive | inactive | inactive | inactive | inactive | inactive | inactive | inactive | inactive | inactive | inactive | inactive | inactive | inactive | inactive | inactive | inactive | inactive | inactive
